High-throughput results from PubChem.
D1 PAM – potentiators of human D1 dopamine receptor; P21728; HEK293 TREx D1 cells, calcium flux, dopamine EC20 potentiation; potentiation, % at 10 µM; 0.036% of 360,000 active; AID 504651; in the data active means potentiation above about 30%
D1 antag – human D1 dopamine receptor antagonism | HEK293 TREx D1 cells, calcium flux, dopamine EC80; stronger effect = lower value | activity change, negative = inhibition, % at 10 µM | 3.2% of 360,000 active | AID 504652; in the data active means activity change below about -30%
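Allosteric or orthosteric antagonism assessed as attenuation of the calcium response to EC80 dopamine, added 180 s after compound, in induced HEK293 Trex D1 cells loaded with no-wash calcium dye.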
TRHR PAM – allosterically enhances the human TRH receptor; P34981; TRHR cells, fluo-8 calcium fluorescence, EC20 TRH enhancement; enhancement, % at 2 µM; 0.66% of 360,000 active; AID 493056; in the data active means enhancement above about 30%
Target sequence (P34981 whole entry, looked up): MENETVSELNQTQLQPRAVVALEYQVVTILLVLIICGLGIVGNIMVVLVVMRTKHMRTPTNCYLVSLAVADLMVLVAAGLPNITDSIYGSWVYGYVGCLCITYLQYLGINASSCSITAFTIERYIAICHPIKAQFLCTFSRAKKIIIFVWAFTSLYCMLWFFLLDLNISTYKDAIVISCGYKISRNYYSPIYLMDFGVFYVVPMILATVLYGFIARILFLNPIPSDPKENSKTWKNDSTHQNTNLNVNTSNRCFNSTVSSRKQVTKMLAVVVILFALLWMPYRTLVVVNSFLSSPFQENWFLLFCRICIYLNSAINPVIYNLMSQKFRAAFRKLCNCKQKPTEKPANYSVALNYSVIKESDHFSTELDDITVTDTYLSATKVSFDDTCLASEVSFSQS
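TRHR-expressing cells loaded with fluo-8 calcium dye were read kinetically (ex 480/em 530) during compound addition, then stimulated with an EC20 of TRH (10 nM final). Enhancement of the Gq-mediated intracellular calcium response was scored.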
D1 agonist – activates the human D1 dopamine receptor | P21728 | activation, % at 2 µM | HEK293 T-REx D1 cells, calcium flux, agonist mode | 1% of 360,000 active
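Inducible HEK293 T-REx D1 cells, force-coupled to calcium signalling, were plated at 4000 cells/well with tetracycline and held overnight at 30 C. After no-wash calcium dye loading, compound-evoked calcium rise over 180 s flagged agonists.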
TRHR agonist – TRH receptor (human) agonism; P34981; TRHR cells, calcium flux fluo-8, FDSS agonist mode; activation, % at 2 µM; 0.18% of 360,000 active; AID 493084
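Steps: seed TRHR cells overnight; add fluo-8 no-wash Ca dye, RT 30 min–1.5 h; record 10 s baseline; pin-transfer compounds; monitor fluorescence 1 cycle/s for the agonist window. Calcium increases flag candidate agonists.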
Each line names hits and unclear results; the compound was inactive in the other large screens; ! = not confirmed by another sample. This is a sample that favours compounds with a hit; in the whole collection about 4.7% have one here. Unless noted, no stated cut-off is given here; in the data, active means activation above about 30%; inactive means the rest.

CCOc1ccccc1NS(=O)(=O)c1ccc2c(c1)CC(C)N2C(=O)C1CCC1 (centres undefined)	none
COc1ccc(N2CCN(c3ncccc3C#N)CC2)cc1	none
Cc1ccc(CCN2C(Nc3ccccc3)=NC[C@@H]2C)cc1	none
O=C(NNC(=O)c1ccccc1O)c1ccc(Cl)c(S(=O)(=O)N2CCc3ccccc32)c1	D1 antag -33
COc1ccc(/C=C/C(=O)Nc2sc3c(c2C(N)=O)CCC(C)C3)cc1OC (centres undefined)	none
Cc1cc(C(=O)Nc2c(C)nn(Cc3ccc(F)cc3)c2C)on1	none (no result: D1 PAM)
CCOC(=O)c1cc(C#N)c(SC)nc1C	none
O=C(CN1CCN(S(=O)(=O)c2ccccc2F)CC1)Nc1ccnn1C1CCCC1	D1 antag -40
Cc1ccc(Cl)cc1NC(=O)c1nnn(Cc2ccccc2)c1N	TRHR PAM 31
CCN1CCN(c2ccc(NC(=O)c3ccc(C#N)cc3F)cc2Cl)CC1	D1 antag -43
O=C(Nc1nnc(S(=O)(=O)N2CCCc3ccccc32)s1)c1ccc(Cl)cc1	none
O=C(NCC(O)c1ccc([N+](=O)[O-])cc1)Nc1ccccc1 (centres undefined)	none
COc1ccc(C(=O)NC2CC2)cc1OC1CCN(Cc2ccc(F)cc2F)CC1	none
CCN(CC)S(=O)(=O)c1cccc(-c2nnc(SCCCC(=O)c3ccc(F)cc3)o2)c1	D1 agonist 34.1
Cc1[nH]c2ccccc2c1/C=N/NC(=O)c1cccc([N+](=O)[O-])c1	none
NS(=O)(=O)c1ccc(NC=C2C(=O)OC3(CCCCC3)OC2=O)cc1	TRHR PAM 33
Cc1ccc(S(=O)(=O)c2c(N)n(Cc3ccco3)c3nc4ccccc4nc23)cc1C	D1 agonist 91.7
Cc1ccc2nc3sc(C(=O)N4CCCc5ccccc54)c(N)c3cc2c1	D1 agonist 36
COCCn1c(-c2ccc(-c3ccc([N+](=O)[O-])cc3Br)o2)nc2c1c(=O)[nH]c(=O)n2CC(C)C	none
CSc1ccc(C2CC(=O)Oc3c2c(=O)n(C)c2ccccc32)cc1 (centres undefined)	none
C=CCn1c(SCC(=O)N(CC)CC)nc(O)cc1=O	none
CCOc1ccc(NC(=O)NCCCN2CCN(c3ccc(F)cc3)CC2)cc1	D1 antag -36
O=C(CCN1CCN(c2ccccc2F)CC1)Nc1ccc(F)cc1	none
C/C(=N/NC(=O)c1ccco1)c1ccc(Br)s1	D1 antag -31
COc1cc(CCC(=O)N2CCN(c3ccc([N+](=O)[O-])cc3)CC2)cc(OC)c1OC	none
COc1ccc(CCNC(=O)C2CCN(S(=O)(=O)c3ccc(OC)c(OC)c3)CC2)cc1OC	none
CCN(C(=O)CCS(=O)(=O)c1cc2c(cc1Cl)NC(=O)CO2)c1ccccc1	none
Cc1ccc(C)c(N2CCN(C(=O)NCc3noc4ccccc34)CC2)c1	D1 antag -41.9
CC(C)(C)[C@@H]1C=C(C(=O)N2CCN(Cc3ccc4c(c3)OCO4)CC2)O[C@H](OCc2ccc(CO)cc2)C1	none
COc1ccc2[nH]cc(C(O)CN3CCN(c4ccccc4)CC3)c2c1 (centres undefined)	none
Cc1ccc(S(=O)(=O)Nc2cc3c(cc2C)n(C)c(=O)c(=O)n3C)c(C)c1	D1 antag -94.6
O=C(Nc1c2c(nc3ccccc13)CCCC2)c1ccccc1Cl	none
COc1ccc(CCCc2nnc(SCC(=O)Nc3ccc(OC)cc3)o2)cc1	none
S=c1[nH]ncn1/N=C/c1ccccc1	D1 antag -30.4
CSc1ccc(NC(=O)NCCCN2CCC(Cc3ccccc3)CC2)cc1	D1 agonist 196
O=C(CNCCc1ccccc1)Nc1ccc(C(=O)N2CCCCC2)cc1	none
Cc1ccc(NC(=O)COC(=O)C2CCC2)cc1S(=O)(=O)N1CCCCC1	D1 antag -32
Cc1ccc(-c2csc3nc(-c4ccncc4)[nH]c(=O)c23)cc1	D1 antag -34
Cc1ccc(C(=O)CCC(=O)OCC(=O)Nc2nnc(-c3ccccc3)o2)cc1	D1 antag -50.0, TRHR PAM 40.5
O=C(Cc1cccs1)N1CCN=C1SCc1ccccc1Cl	none
C1CCC(Nc2nc3nonc3nc2N2CCSCC2)C1	TRHR PAM 31.7
O=S(=O)(c1ccccc1)N1CCN(S(=O)(=O)N2CCCCC2)CC1	none
COc1ccc(S(=O)(=O)N(CC(=O)NCc2ccc(C)cc2)c2ccc(Cl)cc2)cc1	none
CC12CCC(=O)N1C(C(=O)Nc1ccc(F)c(Cl)c1)CS2 (centres undefined)	TRHR PAM 35
COC(=O)CCc1sc(Nc2ccc(OC)cc2)nc1-c1ccc(OC)cc1	none
CCOc1ccc(NC(=O)C2CCCN(S(C)(=O)=O)C2)cc1 (centres undefined)	none
CCc1ccc(CN(C(=O)Nc2cccc(Cl)c2)c2ccccn2)cc1	D1 agonist 31
O=C(CSC1=NS(=O)(=O)c2cc(F)ccc2N1)Nc1cccc(F)c1	none
c1ccc(COc2ccc(OCCN3CCCC3)cc2)cc1	D1 agonist 48
COc1ccccc1N1CCN(C(=O)CCn2nc(C)c(S(=O)(=O)N3CCCC3)c2C)CC1	none
O=C(NCC(c1ccc(F)cc1)N1CCOCC1)c1ccccc1F (centres undefined)	D1 antag -39
O=C(CN1CCN(Cc2ccc(Cl)cc2)C1=O)NCCCN1CCN(c2ccc(F)cc2)CC1	none
CCOC(=O)C(Cc1ccc(O)cc1)NC(=O)CCc1c[nH]c2ccccc12 (centres undefined)	D1 agonist 37
O=C(c1ccc(Cl)cc1)c1c[nH]c(C(=O)NNc2cccc(Cl)n2)c1	D1 antag -31
CC(C)c1ccc(C(=O)NCCCN2CCOCC2)cc1	none
Cc1ccccc1OCC(=O)OCC(=O)Nc1cc(S(C)(=O)=O)ccc1Cl	TRHR PAM 37
CCOc1ccc(CNC(=O)Nc2ccccc2)cc1	none
C#CCOCCOCCOCCNc1nc(N2CCN(C(=O)CCCCCCCCCCNC(=O)[C@H](CCCCN)n3cc(CCO)nn3)CC2)nc(N2CCN(C(=O)CCCCCCCCCCNC(=O)[C@H](CCCCN)n3cc(C[C@@H](C)CC)nn3)CC2)n1	D1 agonist 70
CCOC(=O)c1ccccc1NC(=O)CN(c1cc(C(F)(F)F)ccc1Cl)S(C)(=O)=O	none
CCc1ccc(NC(=O)C(=O)NCC(c2cccnc2)N2CCOCC2)cc1 (centres undefined)	none
Cc1ccc(CNC(=O)C2CCN(C(=O)c3cccc(Cl)c3)CC2)cc1	D1 antag -57.2
CCOc1ccc(CCN2C(=O)C(=O)N([C@H](CCCN(C)Cc3ccccc3)CNCc3ccccc3)C[C@@H]2C(C)C)cc1	D1 agonist 41
CCCOc1ccc(CCC(=O)N/N=C/c2ccncc2)cc1	D1 antag -36
CN1CCN(c2nc(Nc3ccc(F)cc3)nc(Nc3ccc(F)cc3)n2)CC1	none
Cc1cccc(Cn2c(C)nc3ccc([N+](=O)[O-])cc3c2=O)c1	D1 antag -33
